Compounds with a hit are over-represented: about 4.8% of the library has one in this group of screens.
S2 tox = viability counter-screen for ATXN expression inhibitors | Potency, µM (top dose mostly 56.7 µM), actives largely listed as cytotoxic | AID 651635 | S2 cells (HEK-293 line with an ATXN2-luciferase reporter) viability, CellTiter-Fluor protease fluorescence, 24 h | 400,000 compounds, 0.49% hits; note: nearly all actives have a fitted effect of over 40% in size
ATXN2 expr inh = ATXN2 expression inhibition; Potency, µM (highest dose often 57 µM), usual class: inhibitors; HEK-293 ATXN2-luciferase reporter, luminescence, 24 h; AID 1745845; 360,000 compounds, 0.72% hits; note: nearly all actives have a fitted effect of over 55% in size
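qHTS (up to 57 uM final) was run with 24 h compound exposure of reporter cells at 37 °C. Each well was multiplexed: SteadyGlo luminescence measured ATXN2-luciferase expression after a fluorogenic Gly-Phe-AFC viability readout (25 uM final).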
DRD3 agonist = D3 dopamine receptor (human) agonism | P35462 | D3R DiscoveRx beta-arrestin cells, luminescence, 90 min | max activation, % | 410,000 compounds, 0.58% hits; in the data active = max activation above about 30%
Target sequence (P35462 whole entry, looked up): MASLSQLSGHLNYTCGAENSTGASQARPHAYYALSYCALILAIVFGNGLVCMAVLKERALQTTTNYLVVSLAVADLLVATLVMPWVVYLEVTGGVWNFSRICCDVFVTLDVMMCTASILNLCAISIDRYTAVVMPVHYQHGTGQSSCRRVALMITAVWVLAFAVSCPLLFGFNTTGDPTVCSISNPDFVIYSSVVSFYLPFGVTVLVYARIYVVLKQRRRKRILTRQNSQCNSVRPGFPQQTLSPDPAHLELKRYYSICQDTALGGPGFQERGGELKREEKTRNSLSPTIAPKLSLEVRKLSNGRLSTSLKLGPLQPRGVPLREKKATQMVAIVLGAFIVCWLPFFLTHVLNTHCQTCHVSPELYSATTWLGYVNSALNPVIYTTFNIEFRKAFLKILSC
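Agonist mode: compounds and dopamine controls were applied to plated cells for 90 min at 37 degrees C after an overnight attachment at 1500 cells/well. Luminescent read-out followed 30 - 60 minutes at room temperature with DiscoveRx detection reagent.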
HepG2 viability = counter-screen for TGF-b inhibitors: cytotoxicity in HepG2 cells; 410,000 compounds, 0.76% hits; HepG2 CAGA-GFP viability, ATP luminescence, 18 h; Potency, µM (highest dose often 46.1 µM), usual class: cytotoxic
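CellTiter-Glo luminescence gave cytotoxicity after 18 hours at 37 degrees C. The cells were HepG2 CAGA-GFP in 1% FBS DMEM, stimulated with 500 pg/mL TGF-beta after compound addition. %Activity was normalised to no-cell wells (complete cell-killing) and DMSO (no toxicity), and curves were fitted and classified.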
TGFb inhibitor = TGF-b pathway inhibition; HepG2 CAGA-GFP TGF-b/SMAD3 reporter, GFP fluorescence, 18 h; TGF-beta stimulated, 500 pg/mL final; Potency, µM (doses to about 46.1 µM), usual class: inhibitors; 410,000 compounds, 1.2% hits; AID 588855; note: nearly all actives have a fitted effect of over 65% in size
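Smad-responsive CAGA-GFP expression was quantified in HEPG2 cells exposed to compounds and 500 pg/mL final TGF-beta for 18 h at 37 degrees C; unstimulated wells defined full inhibition.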
DRD3 antagonist = blocks the human D3 dopamine receptor. D3R cells, DiscoveRx beta-arrestin luminescence, antagonist mode; hits give low values. max response, negative = inhibition, %. AID 652054. P35462. 360,000 compounds, 2.5% hits; in the data active = max response below about -50%; inconclusive = no clear call, values can overlap the other calls
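Cells expressing the human receptor were seeded at 1500 cells/well, incubated overnight at 37 degrees C in 5% CO2, then exposed to library compounds with dopamine controls for 90 minutes at 37 degrees C before luminescent detection.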
Large screens that a line does not name were inactive. Unless noted, calls come from the whole dose curve; as a rule, active = well fitted curve in the direction sought with a large enough effect; inconclusive = small, poorly fitted or top-dose-only effect, or another doubt; inactive = no such curve, though single readings can be large; an effect the other way counts as inactive or inconclusive.

CN(C)c1ccc(N=Cc2ccncc2)cc1	none (no result: S2 tox, ATXN2 expr inh, DRD3 agonist, DRD3 antagonist)
O=C(COc1ccccc1C(=O)Nc1ccccc1)Nc1cccc([N+](=O)[O-])c1	none (no result: S2 tox, ATXN2 expr inh, DRD3 agonist, DRD3 antagonist)
CN1CCN(CCC(=O)N2c3ccccc3Sc3ccc(Cl)cc32)CC1	DRD3 antagonist -50.9 (no result: S2 tox, ATXN2 expr inh)
O=C(NCc1nc2ccccc2[nH]1)C1=C[C@H](c2ccc(C(F)(F)F)cc2)C[C@H](OCc2ccc(CO)cc2)O1	S2 tox inconclusive, ATXN2 expr inh inconclusive, TGFb inhibitor 11.2µM
NC(N)=NS(=O)(=O)c1ccc(N)cc1	DRD3 antagonist -54
CCc1nc2ccc(C(=O)N3CCN(S(=O)(=O)CC)CC3)cn2c1N(C)CCC(C)C	HepG2 viability 3.2µM
O=C(c1ccccc1)N1CCN(C(=O)c2ccccc2)C1c1ccccc1	DRD3 antagonist -51
COc1ccc(NC(=O)N2CCc3c(sc4c3CCCC4)C2c2ccc(F)cc2)cc1 (stereo unspecified)	TGFb inhibitor inconclusive (no result: DRD3 antagonist)
COc1ccc2nc(NN=C(C)c3ccccn3)cc(C)c2c1	S2 tox 7.5µM, ATXN2 expr inh inconclusive, TGFb inhibitor 1.1µM, DRD3 antagonist inconclusive
COCCNC(=O)C1CCCN(C(=O)c2ccnc(Cl)c2)CC1 (stereo unspecified)	none
CCN=C1SC(CC(=O)NCC)C(=O)N1CC (stereo unspecified)	none
CCC/C(=C1/c2ccccc2C(=O)N1c1ccccc1)c1cnc(OC)nc1	TGFb inhibitor 13µM
Cc1ccccc1OCCC(=O)Nc1ccc(S(=O)(=O)N(C)C2CCN(C)CC2)cc1	DRD3 antagonist -61
Cc1ccc(S(=O)(=O)C/N=C(/NC(=S)N(c2ccccc2)c2ccccc2)c2ccccc2)cc1	DRD3 antagonist -55.6
CC(=O)CCc1ccc(OCCCCN2CCC(Cc3ccccc3)CC2)cc1	DRD3 antagonist inconclusive
COc1ccccc1N1CCN(CCN(C(=O)C2CCCCC2)c2ccccn2)CC1	DRD3 antagonist -85
CCCCCC(=O)Nc1cccc(C2=NOC3(C2)C[C@@H](C(N)=O)N(C(=O)c2cc([N+](=O)[O-])cc([N+](=O)[O-])c2)C3)c1 (stereo partly specified)	S2 tox inconclusive
COc1ccccc1N1CCN(C(=O)C(CC(C)C)NC(=O)C2CCCCC2)CC1 (stereo unspecified)	none
O=C(Nc1cccc(C(F)(F)F)c1)C1CCCN(S(=O)(=O)c2cccc3nsnc23)C1 (stereo unspecified)	TGFb inhibitor 6.31µM (no result: DRD3 antagonist)
COc1ccc(CNc2nc(NCc3ccc(OC)c(OC)c3)n(C(=O)c3cccs3)n2)cc1OC	DRD3 agonist 45
CC1=NC(=O)C(N=Nc2cccc(C(=O)O)c2)N1c1ccccc1 (stereo unspecified)	S2 tox inconclusive, ATXN2 expr inh 8.9µM, DRD3 antagonist inconclusive
O=C(CN1CCN(S(=O)(=O)c2ccc(Br)cc2)CC1)N/N=C/c1ccc(Cl)c([N+](=O)[O-])c1	DRD3 antagonist -70
CC(=O)Oc1cccc2c1C(=O)c1c(OC(C)=O)cc(C(=O)O)cc1C2=O	DRD3 antagonist -122
C[N+](C)(C)CC/C=C1/c2ccccc2CSc2ccccc21	none
O=[N+]([O-])c1ccc(O/N=[N+](\[O-])N2CCCCC2)c([N+](=O)[O-])c1	none (no result: S2 tox, ATXN2 expr inh, DRD3 agonist, DRD3 antagonist)
COC(=O)C1=C(C)NC(C)=C(C(=O)OCCN(C)Cc2ccccc2)C1c1cccc([N+](=O)[O-])c1 (stereo unspecified)	S2 tox 22µM, ATXN2 expr inh inconclusive, DRD3 antagonist -51
O=C(CSc1nnc2scc(-c3ccc(Cl)cc3)n12)Nc1ccc(F)cc1	S2 tox inconclusive (no result: DRD3 antagonist)
C=CCn1c(C(C)NC(=O)C(C)(C)C)nc2ccccc21 (stereo unspecified)	DRD3 antagonist -52
COc1cc(-c2c(C#N)c(N)nc3c2c(C)nn3-c2ccc(C)c(C)c2)cc(OC)c1OC	DRD3 agonist 60.0
CCCCN1CC[C@H]2C=CC[C@@H](C(=O)NCc3cccnc3)[C@H]2C1=O	none (no result: S2 tox, ATXN2 expr inh, DRD3 agonist, DRD3 antagonist)
Cc1[nH][nH]c(=O)c1C(c1ccc(O)c([N+](=O)[O-])c1)c1c(C)[nH][nH]c1=O	S2 tox inconclusive
C#CCOCCOCCOCCNc1nc(N2CCN(C(=O)CCCCCCCCCCNC(=O)Cn3cc(C[C@@H](C)O)nn3)CC2)nc(N2CCN(C(=O)CCCCCCCCCCNC(=O)[C@@H]([C@H](C)CC)n3cc(CCCCCN)nn3)CC2)n1	ATXN2 expr inh 20µM, TGFb inhibitor 10µM (no result: S2 tox)

Assay outcomes deposited in PubChem BioAssay by National Center for Advancing Translational Sciences (NCATS).
